# Screening data: PubChem BioAssay, The Scripps Research Institute Molecular Screening Center
# GPR151 ag = activators of human GPR151, primary screen, cell-based, PathHunter beta-arrestin, luminescence | G-protein coupled receptor 151 (Homo sapiens), Q8TDV0 | PathHunter beta-arrestin GPR151 cells | activation, % at 11.2 µM | 650,000 compounds, 1% hits | AID 1508602, 2020; in the data active = activation above about 4.9%;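 also: 0% = median of compound wells and 100% = cells with positive control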
# Target sequence (Q8TDV0 whole entry, looked up): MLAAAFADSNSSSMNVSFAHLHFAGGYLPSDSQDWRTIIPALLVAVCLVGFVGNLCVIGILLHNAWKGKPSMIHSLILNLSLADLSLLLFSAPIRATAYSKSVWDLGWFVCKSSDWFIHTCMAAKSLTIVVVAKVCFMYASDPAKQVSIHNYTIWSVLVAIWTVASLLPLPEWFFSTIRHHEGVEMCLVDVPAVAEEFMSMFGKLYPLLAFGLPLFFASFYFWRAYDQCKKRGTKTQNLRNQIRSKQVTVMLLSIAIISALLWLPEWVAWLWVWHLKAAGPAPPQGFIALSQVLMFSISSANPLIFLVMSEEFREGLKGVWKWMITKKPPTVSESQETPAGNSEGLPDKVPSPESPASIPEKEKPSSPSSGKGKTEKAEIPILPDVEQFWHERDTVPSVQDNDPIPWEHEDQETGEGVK
# MITF primary = MITF inhibitors, primary screen, biochemical, AlphaScreen, human. AlphaScreen MITF homodimerization, bead proximity signal. inhibition, % at 2.6 µM. 650,000 compounds, 0.91% hits. AID 1259374, 2018; in the data active = inhibition above about 50%;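 also: 0% = vehicle wells with protein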
# FBW7 activator = FBW7 E3 ligase activators, primary screen, biochemical, AlphaScreen, human; F-box/WD repeat-containing protein 7 (Homo sapiens), Q969H0; AlphaScreen FBW7–phospho-cyclin E peptide binding, activator screen; normalized activity (activation), % at 26.1 µM; 650,000 compounds, 0.13% hits; AID 1259310, 2017; in the data active = normalized activity above about 1.9%;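 also: purified mutant Fbw7 with reduced substrate affinity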
# TEAD-YAP block = TEAD-YAP interaction inhibition, primary screen, TEAD-YAP interaction inhibitor project, luminescence, HEK-TIYL cells. inhibition, % at 9.12 µM. 640,000 compounds, 1.4% hits. AID 1259422, 2018. TEAD-Gal4/YAP UAS-luciferase luminescence; in the data active = inhibition above about 32%;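 also: 0% = median of test compound wells and 100% = reference inhibitor wells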
# MITF inh conf = MITF inhibitors, retest of hits, confirmation, biochemical, AlphaScreen, triplicate; shares compounds with MITF primary; AlphaScreen MITF homodimerization, biotin/His-MITF beads; inhibition, % at 2.6 µM; AID 1259372, 2018; 4,700 compounds, 16% hits;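 active = inhibition above a cutoff derived from the DMSO control wells, cut at about 28% in these data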;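 also: 0% = MITF dimer wells with DMSO only; inhibitors lower the bead chemiluminescence by keeping MITF from dimerizing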
# AS interf DR = AlphaScreen optical interference compounds, dose response, counter-screen, biochemical, HTS; AlphaScreen optical interference counterscreen, cell-free; shares compounds with MITF primary; 480 compounds, 6% hits; IC50, µM; AID 1259373, 2018; call rule not given here
# AlphaScreen intf2 = AlphaScreen optical interference compounds, counter-screen for MITF inhibitor project, biochemical, triplicate. LysRS AlphaScreen counterscreen, signal interference. 4,700 compounds, 7.6% hits. shares compounds with MITF primary. inhibition, % at 2.6 µM;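 active = inhibition above a cutoff derived from the DMSO control wells, cut at about 30% in these data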
# Starred values were filed as active, the others as inactive; x = not tested or not shown. Compounds with a hit are over-represented: about 3.5% of the library has one in this group of screens.
SMILES,GPR151 ag,MITF primary,FBW7 activator,TEAD-YAP block,MITF inh conf,AlphaScreen intf2,others
COc1ccc(CNC(C)c2ccc(-n3ccnc3)cc2)cc1F (stereo unspecified),1,66*,0,0,14,19,
CC1CCCCN1c1ncccc1C(=O)N1CCCC1 (stereo unspecified),-1,10,0,3,x,x,
Cc1sc2nc(C)n3c(=O)n(CC(=O)NCc4ccco4)nc3c2c1C,2,51*,0,5,29*,9,AS interf DR=>6.5
CCN1C(=O)/C(=C/c2ccco2)S/C1=N/S(=O)(=O)c1ccc(C)cc1,0,53*,0,-4,10,5,
COc1ccc(O)c(/C=N/NC(=O)CCC(=O)Nc2ccc(Cl)cc2)c1,-3,12,0,5,x,x,
CCOC(=O)CCCC/C(=N\O)c1[nH]c(=O)[nH]c1C,0,99*,-1,-7,97*,65*,
Cc1ccc2nc3c(nc2c1)-c1ccccc1C3=O,0,-4,0,-17,x,x,
Brc1ccccc1CN1CCN(Cc2ccco2)CC1,-1,78*,0,-30,-4,11,
CC(=O)CCc1ccc(OCCCN2CCN(Cc3ccccc3)CC2)cc1,0,59*,0,1,9,6,
COc1ccc(-n2c(CN3CCSCC3)n[nH]c2=S)cc1,1,71*,0,16,-6,10,
COc1ccc(CCNC(=O)c2sc3ncnc(N4CCN(c5ccccc5OC)CC4)c3c2C)cc1OC,-1,18,0,14,x,x,
O=C(Cc1cn(-c2ccc(NCCN3CCOCC3)nn2)c2ccccc12)NCCCN1CCCC1=O,1,59*,0,-4,5,2,
CCOC(=O)c1c(NC(=O)CN2C(=O)NC3(CCCCC3)C2=O)sc2c1CCC2,1,5,0,3,x,x,
O=C(NCc1ccccc1)N1CCN2C(=O)[C@@H]3CCCN3C(=O)[C@H]2C1,0,77*,0,2,74*,-9,AS interf DR=>6.5
COc1cccc(OC)c1OCCCN1CC(C)OC(C)C1 (stereo unspecified),1,62*,0,6,7,10,
Fc1ccccc1CN1CCC(N2CCN(c3ccccc3)CC2)CC1,-1,53*,0,-4,2,9,
O=S(=O)(Nc1ccccn1)c1ccc(N=Cc2ccc3c(c2)OCO3)cc1,1,74*,0,5,8,13,
CCc1ccc2oc(-c3cccc(NC(=O)c4cccc(Cl)c4Cl)c3)nc2c1,-1,-7,0,-4,x,x,
COC(=O)c1cc2sccc2n1CC(=O)c1ccccc1,3,13,0,6,x,x,
CCCCc1nc2ccccc2c(NC(=O)CN2CCN(C(=O)c3ccccc3)CC2)c1CCC,4,62*,0,0,16,22,
O=C(O)c1ccc(-n2cccc2/C=C2/NC(=O)N(c3ccc(Cl)cc3)C2=O)cc1,0,55*,0,-15,74*,34*,
O=C(NNC(=O)c1ccccc1Br)c1ccc(Cl)cc1,1,-5,0,-14,x,x,
Cn1c(=O)c2c(SCC(=O)Nc3nccs3)nc(-c3ccco3)nc2n(C)c1=O,0,16,0,0,x,x,
c1ccc(CCCN2CCN(Cc3ccncc3)CC2)cc1,0,69*,0,6,-9,-7,
CN(C)c1ccc(N=Cc2ccccc2)cc1,0,19,0,23,x,x,
SMILES,GPR151 ag,MITF primary,FBW7 activator,TEAD-YAP block,MITF inh conf,AlphaScreen intf2,others
C=CCc1ccc(OCCOCCNC(C)CC)c(OC)c1 (stereo unspecified),-1,77*,0,5,8,7,
O=C(Cn1nnc(-c2ccccc2NC(=O)C2CC2)n1)Nc1ccccc1,0,-2,0,3,x,x,
O=C1c2cccc3c(Br)ccc(c23)C(=O)N1O,-1,-1,0,11,x,x,
COC(=O)C1=CN(Cc2ccc(F)cc2)C=C(C(=O)OC)C1c1ccc(OCc2ccccc2)c(OC)c1,0,1,1,0,x,x,
Cc1cc(NCc2ccccc2F)n2ncnc2n1,0,51*,2,0,3,11,
CCOc1cc(-c2cc(OCC)c3c(C)oc(C)c3c(=O)c2)ccc1O,0,-7,0,-7,x,x,
O=C(c1ccccc1F)N1CCN(Cc2ccc3c(c2)OCO3)CC1,-1,51*,0,15,-1,-5,
CCC1C(=O)NCCN1Cc1ccc2c(c1)CN(Cc1ccc(Cl)cc1)CCO2 (stereo unspecified),0,7,0,3,x,x,
FC(F)(F)c1cccc(NC(=S)N(CCCN2CCCC2)Cc2ccco2)c1,3,-1,0,19,x,x,
O=C(c1cccnc1)N1CCN(Cc2cccc(Oc3ccccc3)c2)CC1,-1,70*,0,10,-5,3,
COC(=O)CSc1nnc(-c2cnccn2)n1C,0,65*,0,-4,36*,11,AS interf DR=>6.5
O=C(Cn1ncc2c1-c1ccccc1OC2)Nc1ccccn1,-1,-10,0,-12,x,x,
c1ccc(CCNc2ncnc3ccccc23)cc1,0,3,0,24,x,x,
Clc1ccc(OCCN2CCOCC2)c(Br)c1,0,38,0,0,x,x,
Cc1sc2nc(CNCc3ccco3)[nH]c(=O)c2c1-c1ccccc1,3,58*,0,5,-1,5,
COc1ccc(Cl)cc1/C=C1/C(=O)NN(c2ccc(F)cc2)C1=O,2,-9,0,-3,x,x,
COc1ccc(CN2CCN(C(=O)c3ccncc3)CC2)cc1,2,75*,0,-1,4,16,
Cc1ccccc1N1CCN(C(=O)CSc2ccc3nnc(C)n3n2)CC1,0,-2,0,-15,x,x,
O=C(NCCO)c1ccc2nc(N3CCc4ccccc4C3)sc2c1,3,4,0,-38,x,x,
COc1ccc(C(=O)NC2CCCCC2)cc1S(=O)(=O)N1CCC(C)CC1,0,67*,0,0,10,13,
O=C(Cn1ncn2nc(-c3cccs3)cc2c1=O)NC1CCCc2ccccc21 (stereo unspecified),1,6,0,2,x,x,
Cc1ccc(NC(=O)C(=O)NCc2cccnc2)cc1,0,-2,0,-16,x,x,
COc1ccc2cc(C(=O)CBr)ccc2c1,5,16,0,2,x,x,
Cc1c(Cc2ccccc2)c(N2CCC(C)CC2)n2c(nc3ccccc32)c1C#N,0,13,0,5,x,x,
